Source: PubChem BioAssay (National Center for Advancing Translational Sciences (NCATS))
A selection: hits, their analogues and other compounds. The true share with any hit is near 2.4%.
POLB inh = DNA polymerase beta (human) inhibition | Potency, µM (top dose mostly 114 µM), actives largely listed as inhibitors | P06746 | 1.3% of 340,000 active | Pol beta primer extension/strand displacement, fluorescence kinetic
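Pol beta (10 nM) and compounds were preincubated 15 min at room temperature, then 50 nM substrate (final) started primer extension/strand displacement. Reads were taken at 0 and 10 min; concentration-response data were fitted to a four-parameter Hill equation.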
GCN5L2 inh = inhibitors of human GCN5L2 histone acetyltransferase; Q92830; GCN5L2 HAT assay, ThioGlo1 CoA-SH fluorescence; Potency, µM (top dose mostly 58.9 µM), hits mostly inhibitors; 0.21% of 390,000 active
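Free CoA generated was detected with ThioGlo1 (50uM) fluorescence at Ex340nm/Em540nm, read immediately and after 20 min at room temperature. Enzyme, 20 nM in HEPES pH 7.5 buffer, saw compounds 15 min before adding 75uM H3(1-25) peptide and 70uM acetyl-CoA.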
Pol kappa inh = blocks human DNA polymerase kappa activity; 0.53% of 400,000 active; purified Pol kappa, fluorescent DNA synthesis assay, 10 min; Q9UBT6; Potency, µM (titrated, usually from 107 µM), most hits filed as inhibitors; AID 588579
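Here, compound and 10 nM enzyme are combined for 15 min at room temperature; adding 50 nM substrate (final) starts DNA synthesis, tracked by fluorescence at 0 and 10 min against buffer-only wells.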
Pol iota inh = inhibitors of human DNA polymerase iota | Pol iota fluorescent replication assay, 10 min | Potency, µM (series often up to 115 µM), hits mostly inhibitors | 1% of 390,000 active | AID 588590
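Fluorescent replication assay read twice, at 0 min and 10 min after adding 50 nM (final) substrate. Enzyme (10 nM) and compounds were first incubated 15 min at room temperature; enzyme-free buffer wells were negative controls.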
GLS inhibitor = inhibitors of human glutaminase (GLS). Potency, µM (top dose mostly 45.5 µM), most hits filed as inhibitors. 0.21% of 410,000 active. GLS enzymatic activity, qHTS titration
Target sequence (O94925 whole entry, looked up): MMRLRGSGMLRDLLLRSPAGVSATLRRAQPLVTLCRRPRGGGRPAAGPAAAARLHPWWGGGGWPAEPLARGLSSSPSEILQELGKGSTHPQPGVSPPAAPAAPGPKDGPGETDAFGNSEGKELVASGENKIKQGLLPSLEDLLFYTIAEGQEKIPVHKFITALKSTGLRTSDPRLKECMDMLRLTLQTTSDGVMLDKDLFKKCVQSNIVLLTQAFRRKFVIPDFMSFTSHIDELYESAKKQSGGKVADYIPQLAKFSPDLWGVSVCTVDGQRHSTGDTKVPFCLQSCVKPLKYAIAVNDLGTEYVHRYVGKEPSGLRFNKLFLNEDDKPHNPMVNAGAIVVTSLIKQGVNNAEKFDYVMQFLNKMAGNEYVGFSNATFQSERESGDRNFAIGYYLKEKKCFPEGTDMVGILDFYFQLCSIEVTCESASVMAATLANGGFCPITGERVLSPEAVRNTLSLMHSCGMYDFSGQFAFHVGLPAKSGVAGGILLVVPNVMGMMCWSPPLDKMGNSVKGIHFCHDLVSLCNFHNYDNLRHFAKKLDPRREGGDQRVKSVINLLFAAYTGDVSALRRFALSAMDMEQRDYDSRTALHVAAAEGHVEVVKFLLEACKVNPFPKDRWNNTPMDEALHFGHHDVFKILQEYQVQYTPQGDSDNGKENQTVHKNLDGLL
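Coupled fluorescence readout: glutamate oxidase/HRP/Amplex Red detect glutamate formed by hKGA from L-glutamine (1 mM solution added). Buffer 45 mM KH2PO4 pH 8.2, 0.02% Tween-20; reads at t0 and 30 min RT.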
Pol eta inh = blocks human DNA polymerase eta activity; recombinant Pol eta, fluorescent DNA replication assay; Potency, µM (top dose mostly 114 µM), hits mostly inhibitors; Q9Y253; 1.2% of 390,000 active
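Pol eta at 10 nM preincubated with compounds 15 min at room temperature; reaction started with fluorescent substrate (50 nM final) and read kinetically at 0 and 10 min.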
Each line names hits and unclear results; the compound was inactive in the other large screens. The call rests on the fitted dose curve; in most records, active means well fitted inhibition curve with a large enough effect; inconclusive means small, poorly fitted or top-dose-only effect, or another doubt; inactive means no such curve, though single readings can be large or run the other way.

Cc1ccc2nc(N3C(=O)C(O)=C(C(=O)c4ccc(C)o4)C3c3ccco3)sc2c1 (stereo unspecified)	Pol iota inh inconclusive, GLS inhibitor inconclusive, Pol eta inh inconclusive (no result: POLB inh)
Cc1cccc(OCCC(=O)NO)c1	none (no result: POLB inh, GCN5L2 inh, GLS inhibitor, Pol eta inh)
O=C1CC(C(=O)N2CCN(c3ccccc3O)CC2)CN1Cc1ccccc1 (stereo unspecified)	GLS inhibitor 5µM (no result: POLB inh)
CC(C)(C)c1ccc(C(=O)N/C(=C\c2cccc([N+](=O)[O-])c2)C(=O)Nc2cccc(C(=O)O)c2)cc1	POLB inh inconclusive, Pol eta inh 22µM
CCOC(=O)c1sc2nc3c(SCC(=O)O)cc(C(=O)c4ccccc4O)cn3c(=O)c2c1C	POLB inh 3.2µM, Pol iota inh inconclusive, Pol eta inh inconclusive
Cc1cc(=O)n2[nH]c(-c3ccsc3-n3c(C)ccc3C)cc2n1	POLB inh inconclusive, Pol kappa inh 28.2µM, Pol iota inh 7.94µM, Pol eta inh 7.94µM
CCOc1ccc2noc3c2c1C(=O)c1ccccc1-3	none
CCN(CC)C(=S)SCC(=O)Nc1ccc(F)cc1	GCN5L2 inh 3.5µM
C=C1C=C(C)n2ncc(C(=O)NCCCCCC)c2N1	none (no result: POLB inh, GCN5L2 inh, GLS inhibitor, Pol eta inh)
CCC(C)/C=C/C1=CC2=C(Cl)C(=O)C3(C)OC(=O)C(C(=O)C(C)C(C)O)C3C2=CO1 (stereo unspecified)	POLB inh 22µM, Pol kappa inh 79µM, Pol iota inh inconclusive, Pol eta inh inconclusive
O=C(Nc1ccc(F)cc1F)c1cc2ccc3cccnc3c2[nH]1	POLB inh 18µM, Pol iota inh inconclusive
CC(=O)OCOC(=O)CN(CC(=O)OCOC(C)=O)c1ccccc1OCCOc1ccccc1N(CC(=O)OCOC(C)=O)CC(=O)OCOC(C)=O	Pol kappa inh inconclusive (no result: POLB inh, Pol iota inh, GLS inhibitor, Pol eta inh)
O=C(N/N=C/c1cccnc1)c1cc2c(ccc3ccccc32)o1	POLB inh 11µM, Pol iota inh inconclusive, Pol eta inh inconclusive
Cc1ccc(-c2cc(NC(=O)C(C)Oc3ccccc3F)on2)cc1 (stereo unspecified)	none
COC(=O)c1[nH]c2c(c1C)C(=O)CC(c1cccs1)C2 (stereo unspecified)	none
CCOc1ccc(/C=C/c2cc[n+](C)c3ccccc23)cc1OCC	none (no result: POLB inh, GCN5L2 inh, GLS inhibitor, Pol eta inh)
CC(=O)N1c2ccc(S(=O)(=O)NCC3CCC(C(=O)NC4CCC(C)CC4)CC3)cc2CC1C (stereo unspecified)	none
CCNC(=O)C1CCCN(c2nn3cc(-c4ccc(C)cc4)nc3s2)C1 (stereo unspecified)	none
Cn1c(-c2ccc(N)cc2)nc2ccccc21	none
Nc1c2c(=O)[nH]c(O)cc2nn1-c1ccccc1	Pol kappa inh inconclusive, Pol iota inh 8.91µM, Pol eta inh 50.1µM (no result: POLB inh, GCN5L2 inh)
Cc1c(C)c2c(OCC(=O)N3CCC(C(N)=O)CC3)cc3c(c2oc1=O)CCC(C)(C)O3	GCN5L2 inh inconclusive
O=c1c(CO)cc(CO)cc(CO)c1O	Pol iota inh inconclusive
Cc1ccc(Nc2c(-c3ccccc3O)nc3cc(C)ccn23)cc1	GCN5L2 inh 25µM
Cc1ccc(-c2cc(C(=O)Nc3ccc(S(=O)(=O)Nc4onc(C)c4C)cc3)c3ccccc3n2)cc1	POLB inh inconclusive, GCN5L2 inh inconclusive, Pol eta inh 89µM
COc1ccc(C2C=C(c3ccccc3)Nc3nc(NS(=O)(=O)c4ccc(Cl)cc4)nn32)cc1 (stereo unspecified)	Pol eta inh 89µM
CCc1ccc(NCCC(=O)c2ccc(Cl)cc2)cc1	none
O=C(Cn1ncn2c(cc3ccccc32)c1=O)NCc1ccco1	POLB inh 50µM, Pol iota inh inconclusive, Pol eta inh 89µM
Cc1cc(C)c2nc(NC(=O)C3CC(=O)N(Cc4ccco4)C3)sc2c1 (stereo unspecified)	none
CC(CCc1ccc2c(c1)OCO2)NN (stereo unspecified)	none (no result: POLB inh, GCN5L2 inh, Pol kappa inh, Pol iota inh, Pol eta inh)
COc1ccc(-n2c(-c3ccc(C)cc3)cc3c2CC(C)(C)CC3=O)cc1Cl	none
CCOC(=O)N(C(=O)c1ccccc1)c1ccccc1	none (no result: POLB inh, GCN5L2 inh, GLS inhibitor, Pol eta inh)
CSCC[C@H](NC(=O)c1ccc(NC[C@@H](N)CS)cc1-c1ccccc1)C(=O)O	none (no result: POLB inh, Pol iota inh, GLS inhibitor, Pol eta inh)
COc1ccc2ccccc2c1C1CC(=O)N2CN(C)CSC2=C1C#N (stereo unspecified)	GCN5L2 inh 22.4µM
CCOC(=O)c1ccc(NC(=O)CN2C(=O)COc3ccc(Cl)cc32)cc1	none
COc1ccc(C2C=C(c3ccccc3)Nc3nc(NS(=O)(=O)c4ccccc4)nn32)cc1 (stereo unspecified)	Pol eta inh 89µM
O=C(CCC1CC(=O)Nc2ccccc21)NCc1ccccc1 (stereo unspecified)	Pol iota inh inconclusive, Pol eta inh 89µM
CC1=C([N+](=O)[O-])C(c2ccc(O)c(O)c2)NC(=O)N1 (stereo unspecified)	Pol iota inh 79µM
